Laboratory results taken from PubChem BioAssay (NCI).
About 83,000 compounds went through this panel and 20% of them were active in at least one assay; those are over-represented in the sample as a whole.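 Single-concentration screen, 48 h exposure, 96-well plates. Endpoint: percent growth. Below 10 = active.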 Activity calls are given as the source filed them.

Columns and labels:
Test in all cases: NCI-60 one-dose screen, 48 h (100 = growth as untreated, 0 = no growth, -100 = all killed)
Conditions in all cases: 10 µM unless noted
[1] = system: SR leukemia
[2] = system: RPMI-8226 leukemia
[3] = system: OVCAR-8 ovarian
[4] = system: OVCAR-5 ovarian
[5] = system: OVCAR-4 ovarian
[6] = system: SK-OV-3 ovarian
[7] = system: IGROV1 ovarian
[8] = system: OVCAR-3 ovarian
[9] = system: HS 578T breast
[10] = system: NCI/ADR-RES ovarian
[11] = system: T-47D breast
[12] = system: BT-549 breast
[13] = system: MDA-MB-435 melanoma
[14] = system: SW-620 colon
[15] = system: MCF7 breast
[16] = system: HCT-116 colon
[17] = system: HCC-2998 colon
[18] = system: KM12 colon
[19] = system: MDA-MB-468 breast

Measured: growth

CS(=O)(=O)Nc1cncc(-c2ccc3ncnc(NCc4ccccc4)c3c2)c1
active: [1] 6.25% | [7] 4.57% | [9] -5.05% | [11] 3.96% | [12] 2.92% | [15] 9.82% | [19] -34%
inactive: [2] 52% | [3] 49.2% | [4] 42.6% | [5] 44.8% | [6] 67.6% | [8] 33.6% | [10] 89% | [13] 55.1% | [14] 38.9% | [16] 19.1% | [17] 45.9% | [18] 65.5%

CCOC(=O)c1ccc(NC(=S)NC(=O)c2ccc(NC(=O)C(C)C)cc2OC)cc1
active: [1] 0.956% | [2] 0.989% | [11] -0.757% | [12] -5.7% | [15] 8.31% | [19] 3.97%
inactive: [3] 35.1% | [4] 90.1% | [5] 27.2% | [6] 100% | [7] 64.5% | [8] 57.4% | [9] 86.7% | [10] 23% | [13] 33.7% | [14] 62.6% | [16] 23.6% | [17] 67.9% | [18] 30.2%

Cn1cc(-c2cc3nc(-c4cn(C)c5ncccc45)cc(N)n3n2)c2cc(F)ccc21
inactive: [2] 38.1% | [3] 11.5% | [4] 47.9% | [5] 20.2% | [6] 24.4% | [7] 31.9% | [8] 43.9% | [9] 47.2% | [10] 28.3% | [11] 37.8% | [12] 35.4% | [13] 83.1% | [14] 61% | [15] 68.2% | [16] 10.2% | [17] 39.8% | [18] 61.8%
active: [1] -31.3% | [19] 7.65%

COc1cc(CNC(=O)[C@]23CCC(C)(C)CC2C2=CCC4[C@@]5(C)CCC(OC(C)=O)C(C)(C)C5CC[C@@]4(C)[C@]2(C)CC3)ccc1OCc1cn(-c2ccc(Cl)cc2Cl)nn1 (stereo not given in full)
inactive: [1] 103% | [2] 89.9% | [3] 102% | [4] 102% | [5] 102% | [6] 112% | [7] 92.8% | [8] 112% | [9] 100% | [10] 120% | [11] 85.1% | [12] 118% | [13] 105% | [14] 106% | [15] 86.5% | [16] 98.2% | [17] 122% | [18] 101% | [19] 112%

Oc1cncc(-c2ccc3ncnc(N4CCc5cc(F)c(Cl)cc54)c3c2)c1
active: [7] 5.56%
inactive: [1] 42.5% | [2] 55.2% | [3] 37.4% | [4] 59.8% | [5] 40.6% | [6] 54.3% | [8] 58% | [9] 18.1% | [10] 61.9% | [11] 41.9% | [12] 73.1% | [13] 69.6% | [14] 62.8% | [15] 35.3% | [16] 48.8% | [17] 51.7% | [18] 61.4% | [19] 48.2%

C/C(=N\Nc1ccc(C(=O)O)cc1)c1cnn(-c2cc(=O)[nH]c3ccc(C)cc23)c1C
inactive: [1] 88.6% | [2] 85.1% | [3] 104% | [4] 99.2% | [5] 94.6% | [6] 94.3% | [7] 112% | [8] 98.9% | [9] 92.5% | [10] 101% | [11] 98.9% | [12] 88.4% | [13] 101% | [14] 110% | [15] 90.4% | [16] 95.2% | [17] 108% | [18] 99.9% | [19] 83.2%

C[C@@H]1CN(c2ccc3ncc(C#Cc4cncc(C(=O)Nc5ccc(CN6CCN(C)CC6)c(C(F)(F)F)c5)c4)n3n2)C[C@@H](C)O1
active: [1] -27.6% | [2] -65% | [3] -71.8% | [4] -54.2% | [5] -61.5% | [6] -80.1% | [7] -56.3% | [8] -60.6% | [9] -49.2% | [10] -85.1% | [11] -62.6% | [12] -75.4% | [13] -96.4% | [14] -84.2% | [15] -93.1% | [16] -23.5% | [17] -97% | [18] -66.6% | [19] -95.1%

CC(C)(C)c1cc(-c2cc(-c3ccccc3)[nH]c(=O)c2C#N)cc(C(C)(C)C)c1
inactive: [1] 43.4% | [2] 66.9% | [4] 45.9% | [6] 43.7% | [7] 35.1% | [8] 27.1% | [10] 25.9% | [11] 36.4% | [13] 56.9% | [14] 66.1% | [15] 71.8% | [17] 59.8% | [18] 81.3% | [19] 37.8%
active: [3] 7.14% | [5] 5.22% | [9] -3.49% | [12] -3.78% | [16] -35%

O=C(CSc1nnc(-c2ccc(-c3nc4ccccc4[nH]3)cc2)o1)Nc1ccc(Br)cc1
active: [1] 5.23% | [2] 7.82% | [3] 4.46% | [14] -47% | [15] 9.69%
inactive: [4] 44.7% | [5] 54.3% | [6] 79% | [7] 35.8% | [8] 34.2% | [9] 57.2% | [10] 21.5% | [11] 32.8% | [12] 37.1% | [13] 18.3% | [16] 10.3% | [17] 71.2% | [18] 21.7% | [19] 67.3%

C/C(=N/O)c1ccc(NC(=O)CSc2nnc(-c3ccc4nc(-c5ccc(Cl)cc5)[nH]c4c3)o2)cc1
inactive: [1] 24% | [2] 54.4% | [4] 118% | [5] 101% | [6] 117% | [7] 102% | [8] 84.7% | [9] 12.7% | [10] 101% | [11] 97.8% | [13] 18.3% | [14] 67.4% | [15] 55.3% | [16] 69% | [17] 128% | [18] 36.4% | [19] 122%
active: [3] 1.29% | [12] -8.14%

O=C(N/N=C/c1ccc(Cl)o1)c1[nH]c2ccc(Br)cc2c1-c1ccccc1
active: [1] 7.2% | [2] 1.15% | [3] -56.7% | [4] -24.9% | [5] -22.3% | [6] 4.66% | [7] 5.37% | [8] -11.3% | [9] 3.22% | [10] -79% | [12] -25.9% | [13] -47.9% | [14] -29.6% | [15] 1.67% | [16] -56.1% | [17] -26% | [18] 2.65% | [19] -9.32%
inactive: [11] 29.8%

Cc1cccc(/C=C/c2ccc(NC(=S)NCCCCN(C)C)cc2)c1
active: [1] -17.4% | [2] -26.1% | [3] -62.3% | [4] -94.2% | [5] -93.7% | [6] -65.9% | [7] -91% | [8] -55.4% | [9] -54% | [10] -95.1% | [11] -67.8% | [12] -72.6% | [13] -90% | [14] -85.3% | [15] -73.7% | [16] -45.1% | [17] -92.7% | [18] -48.6% | [19] -83.5%

COc1cc(CNC(=O)C[C@H](C)CCC=C(C)C)ccc1OCc1cn(-c2ccc(Cl)cc2Cl)nn1
inactive: [1] 79.8% | [2] 90.7% | [3] 29.3% | [4] 91.7% | [5] 49.7% | [6] 26.1% | [7] 72.3% | [8] 101% | [9] 48.4% | [10] 32.9% | [11] 60.2% | [12] 83.7% | [13] 98.2% | [14] 89.3% | [15] 67.5% | [16] 53.1% | [17] 92.5% | [18] 93.1% | [19] 50.4%

COc1ccc(NC(=O)NN2C(=O)c3ccccc3N(C)C2c2ccc(OC)cc2)cc1 (stereo not given)
inactive: [1] 88.4% | [2] 99.1% | [3] 103% | [4] 107% | [5] 96.7% | [6] 101% | [7] 108% | [8] 89.8% | [9] 101% | [10] 92.2% | [11] 97.1% | [12] 29.9% | [13] 103% | [14] 100% | [15] 94.9% | [16] 59.4% | [17] 113% | [18] 101% | [19] 102%

COc1ccc2[nH]c(O)c(N=Nc3nc(-c4ccc(C#N)cc4)cs3)c2c1
active: [5] -46.8% | [8] 8.62%
inactive: [1] 17.4% | [2] 34.9% | [3] 58.2% | [4] 94.1% | [6] 104% | [7] 77.6% | [9] 36.5% | [10] 63.1% | [11] 54.7% | [12] 63.2% | [13] 67.3% | [14] 63.3% | [15] 69.8% | [16] 31.8% | [17] 90.8% | [18] 78.4% | [19] 77.5%
